# USP1 inh: Inhibitors of USP1/UAF1: Primary Screen; Ubiquitin carboxyl-terminal hydrolase 1 (Homo sapiens), O94782; recombinant USP1/UAF1, Ub-Rhodamine cleavage fluorescence; Potency, µM (top dose mostly 57.1 µM), inactives show top-dose activity change, negative = inhibition, most hits filed as inhibitors; hit rate 0.23% among 390,000; note: potency is the fitted concentration of half-maximal effect; % is set by controls: 0 for no effect and ±100 for the full control effect; nearly all actives have a fitted effect of over 60% in size
#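 Step one: compound is pinned into 1nM USP1/UAF1 in HEPES pH 7.8 buffer with TCEP. Step two: 15 min room-temperature incubation. Step three: Ub-Rho (150nM final) starts cleavage, tracked by fluorescence over six one-minute reads.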
# EPAC1 ag: qHTS for Agonist of cAMP-regulated guanine nucleotide exchange factor 3 (EPAC1): primary screen | Rap guanine nucleotide exchange factor 3 (Homo sapiens), O95398 | EPAC1 agonist qHTS, biochemical assay; response scale: 100% = response to 6.5 mM cAMP | Potency, µM (top dose mostly 154 µM), without a hit: at the highest dose activation, actives largely listed as activators | hit rate 0.073% among 360,000 | AID 720707, 2013; note: potency is the fitted concentration of half-maximal effect; nearly all actives have a fitted effect of over 60% in size
#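 Normalized to 6.5 mM cAMP, activity reflects EPAC1-catalysed release of BODIPY-GDP from Rap1B, followed kinetically over 30 min at 480 nm excitation, 540 nm emission. Reaction contained 100 nM EPAC1, 250 nM Rap1B-BODIPY-GDP, 50 uM GDP.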
# EPAC1 antagonist: qHTS for Antagonist of cAMP-regulated guanine nucleotide exchange factor 3 (EPAC1): primary screen. EPAC1 GEF assay, Rap1b-BODIPY-GDP exchange fluorescence. Potency, µM (highest dose often 115 µM), inactives show at the top dose activity change, negative = inhibition, usual class: inhibitors. Rap guanine nucleotide exchange factor 3 (Homo sapiens), O95398. AID 720709, 2013. hit rate 0.14% among 360,000;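 note: potency is the fitted concentration of half-maximal effect; plate controls were vehicle for no effect and positive control for full effect; nearly all actives have a fitted effect of over 50% in size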
# LDHA block: qHTS assay for inhibitors of human lactate dehydrogenase. L-lactate dehydrogenase A chain (Homo sapiens), P00338. purified LDHA, NADH/diaphorase-resazurin fluorescence; stronger effect = lower value. activity change, % (values are at about 110 or 230 µM). hit rate 0.15% among 480,000. AID 1347041, 2019; in the data active = activity change below about -30%; inconclusive = mostly about -25% to -30%;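 note: plate controls were DMSO wells for no effect and wells without enzyme for full effect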
#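 Human LDH5 at 2 nM final in Tris HCl pH 7.4 with 0.06 mM NADH and 0.2 mM pyruvate, reacted 5 minutes at room temperature. Remaining NADH coupled via diaphorase/resazurin; resorufin fluorescence read at 0 and 20 minutes, normalized to enzyme-free and DMSO wells.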
# EPAC2 agonist: qHTS for Agonist of cAMP-regulated guanine nucleotide exchange factor 4 (EPAC2): primary screen. Rap guanine nucleotide exchange factor 4 (Homo sapiens), Q8WZA2. EPAC2 activation, biochemical qHTS; response scale: 100% = 6.5 mM cAMP response. Potency, µM (highest dose often 154 µM), without a hit: at the top dose activation, hits mostly activators. hit rate 0.079% among 360,000. AID 720711, 2013; note: potency is the fitted concentration of half-maximal effect; nearly all actives have a fitted effect of over 50% in size
# Target sequence (Q8WZA2 whole entry, looked up): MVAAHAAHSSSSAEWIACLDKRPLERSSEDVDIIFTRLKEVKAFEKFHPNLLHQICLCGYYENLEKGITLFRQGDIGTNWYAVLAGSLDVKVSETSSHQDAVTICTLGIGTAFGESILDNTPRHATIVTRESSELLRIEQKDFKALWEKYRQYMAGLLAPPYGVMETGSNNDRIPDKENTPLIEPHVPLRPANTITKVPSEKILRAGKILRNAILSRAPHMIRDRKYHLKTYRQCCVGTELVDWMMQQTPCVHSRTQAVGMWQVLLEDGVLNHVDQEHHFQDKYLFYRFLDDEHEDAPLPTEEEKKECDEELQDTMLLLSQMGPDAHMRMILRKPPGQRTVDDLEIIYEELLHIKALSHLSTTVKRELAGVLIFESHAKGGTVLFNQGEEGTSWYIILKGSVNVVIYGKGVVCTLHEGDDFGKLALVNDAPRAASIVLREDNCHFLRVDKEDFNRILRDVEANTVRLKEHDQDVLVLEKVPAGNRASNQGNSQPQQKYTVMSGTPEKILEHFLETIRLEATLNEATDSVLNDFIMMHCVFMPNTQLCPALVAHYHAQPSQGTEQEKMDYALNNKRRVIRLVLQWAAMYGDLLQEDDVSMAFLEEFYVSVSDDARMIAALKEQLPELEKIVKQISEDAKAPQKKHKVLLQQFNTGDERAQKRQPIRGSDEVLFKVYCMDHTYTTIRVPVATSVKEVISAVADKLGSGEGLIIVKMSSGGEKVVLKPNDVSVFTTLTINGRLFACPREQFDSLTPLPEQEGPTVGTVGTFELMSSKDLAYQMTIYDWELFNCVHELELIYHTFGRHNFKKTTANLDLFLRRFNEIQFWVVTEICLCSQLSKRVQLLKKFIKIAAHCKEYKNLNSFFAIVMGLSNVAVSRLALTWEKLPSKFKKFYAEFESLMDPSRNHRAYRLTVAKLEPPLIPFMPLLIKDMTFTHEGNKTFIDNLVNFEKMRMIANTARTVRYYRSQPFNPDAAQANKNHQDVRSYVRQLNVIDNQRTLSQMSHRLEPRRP
#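 Exchange assay: 100 nM EPAC2 with 250 nM Rap1B-BODIPY-GDP and 50 uM GDP. Fluorescence (ex 480/em 540 nm) read every 5 min for 30 min at room temperature. Data normalized to 6.5 mM cAMP as agonist control.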
# EPAC2 antag: qHTS for Antagonist of cAMP-regulated guanine nucleotide exchange factor 2 (EPAC2): primary screen. Rap guanine nucleotide exchange factor 4 (Homo sapiens), Q8WZA2. EPAC2 GEF exchange of Rap1B-BODIPY-GDP, fluorescence. Potency, µM (top dose mostly 114 µM), for the others: top-dose activity, negative = inhibition, usual class: inhibitors. hit rate 0.18% among 360,000; note: potency is the fitted concentration of half-maximal effect; % is set by controls: 0 for no effect and ±100 for the full control effect; nearly all actives have a fitted effect of over 45% in size
# * = called active by the depositor; i = inactive; ? = inconclusive; . = no result shown. A selection: hits, their analogues and other compounds. The true share with any hit is near 0.56%. Unless noted, calls come from the whole dose curve; as a rule, active = well fitted curve in the direction sought with a large enough effect; inconclusive = small, poorly fitted or top-dose-only effect, or another doubt; inactive = no such curve, though single readings can be large; an effect the other way counts as inactive or inconclusive.
SMILES,USP1 inh,EPAC1 ag,EPAC1 antagonist,LDHA block,EPAC2 agonist,EPAC2 antag
Fc1ccc(C2=CC(c3ccc(Br)o3)n3ncnc3N2)cc1 (stereo unspecified),-27%,100µM*,94%,-1,12%,52%
Cc1ccc(CNC(=O)c2cccc3c2C(=O)c2ccc(N4CCCCC4)cc2S3(=O)=O)cc1,321%,10µM*,320%,-1,56µM*,309%
CSc1ccccc1C(=O)Nc1ccc(C)cc1C,-15%,13%,4%,-12,0%,?
O=C1ON=C(c2ccc([N+](=O)[O-])cc2)/C1=C/c1ccccc1O,-21%,4%,-8%,-43*,6%,2%
CCCCn1c(SCC(=O)NC(C)(C)C)nc2cc(C(=O)OC)ccc2c1=O,.,.,.,0,.,.
COc1ccc(/C=C2/C(=O)ON=C2c2ccccc2)cc1OC,-17%,3%,7%,-60*,-1%,2%
O=C(Nc1ccc(C2=NCCN2)cc1)c1ccc(C(=O)Nc2ccc(C3=NCCN3)cc2)c([N+](=O)[O-])c1,-26%,6%,13%,-36*,29%,-20%
O=C(c1ccncc1)N1CCN(C2CCCCC2)CC1,-12%,13%,5%,-17,14%,1%
CC(=O)NC(C)CCc1ccccc1 (stereo unspecified),-2%,6%,8%,-8,8%,-2%
CC(=O)Nc1ccc(NC(=O)NC(C)C)cc1,.,.,.,6,.,.
CCCCOc1ccc(C(=O)NCC(=O)NCCCn2nc(C)cc2C)cc1,-17%,-12%,0%,-6,-2%,-3%
CCCOc1c(Cl)cc(C(=O)N(Cc2cccc(OC)c2)C2CCS(=O)(=O)C2)cc1Cl (stereo unspecified),-14%,.,.,4,.,.
CCOC(=O)N1CCN(C2=C(NS(=O)(=O)c3ccc(C)cc3)C(=O)c3ccccc3C2=O)CC1,22µM*,11%,-29%,12,24%,-18%
CC(=O)CCc1oc2ccc(C)cc2c1Cc1ccccc1,-8%,8%,?,7,8%,?
COc1cc(C(=O)Nc2cccc(Cl)c2)nc2ccc(Cl)cc12,.,.,.,-6,.,.
COc1cccc(C(=O)NCC(=O)N2CCC3(CC2)NCCc2[nH]cnc23)c1OC,-2%,16%,-1%,-1,-4%,2%
COc1cc(OC)c(OC)cc1/C=C1\CC(C)C/C(=C\c2cc(OC)c(OC)cc2OC)C1=O (stereo unspecified),35µM*,-3%,-2%,-6,16%,1%
COc1ccc(/C=C2/SC(=S)N(NS(=O)(=O)c3ccc(C)cc3)C2=O)cc1,-10%,9%,?,-5,0%,?
CN(C)c1ccc(NC2=C(C(N)=O)S(=O)(=O)c3ccccc32)cc1,.,.,.,-9,.,.
COC(=O)c1cc(C(=O)c2ccc(Cl)cc2)n2c(=O)/c(=C\N(C)C)sc12,1%,12%,-5%,0,100µM*,93%
Cc1cccc(OC(C)C(=O)Nc2cccc3cccnc23)c1C (stereo unspecified),.,.,.,3,.,.
Cc1ccc(S(=O)(=O)NC2=C(N3CCN(Cc4ccccc4)CC3)C(=O)c3ccccc3C2=O)cc1,-6%,5%,10%,14,4%,-4%
O=C(Nc1ccc2c(c1)OCCO2)c1ncoc1-c1cccc(Cl)c1,.,.,.,-1,.,.
CCCCn1nnnc1CSc1nnc(-c2ccccc2)n1-c1ccccc1,.,.,.,-31*,.,.
COC1=C(N)C(=O)c2nc(-c3nc(C(=O)O)c(C)c(-c4ccc(OC)c(OC)c4O)c3N)ccc2C1=O,11µM*,3%,-11%,10,8%,-18%
SMILES,USP1 inh,EPAC1 ag,EPAC1 antagonist,LDHA block,EPAC2 agonist,EPAC2 antag
CCc1ccc(S(=O)(=O)/N=C2\C=C(Nc3ccc(O)cc3)C(=O)c3ccccc32)cc1,10µM*,-3%,?,37,11%,-24%
c1ccc(-c2ccccc2OCCOCCN2CCOCC2)cc1,-15%,-13%,-8%,-45*,3%,3%
CCCc1[nH]c2ccc(C(=O)OC)cc2c1CCC,-27%,-9%,-20%,-6,16%,28µM*
CCOc1ccccc1Oc1coc2cc(OC(=O)c3ccc4c(c3)OCO4)ccc2c1=O,.,.,.,-31*,.,.
CCNC(=S)N/N=C/c1sc(N2CCCCC2)nc1-c1cccs1,?,-52%,89µM*,-17,1%,?
O=c1oc2ccc(Cl)cc2nc1/C=C(\O)c1cccs1,-7%,12%,-12%,11,100µM*,100%
Cc1ccc2c(c1)c1c3n2CCN(C(=O)CN2CCN(C)CC2)C3CCC1 (stereo unspecified),2%,-3%,8%,9,7%,1%
CC1CCN(c2ccc3c(c2)S(=O)(=O)c2cccc(C(=O)NC[C@@H]4CCCO4)c2C3=O)CC1,?,7%,-24%,2,112µM*,5%
CCOC(=O)c1cnc2c(Cl)cccc2c1Nc1ccccc1OCC,.,.,.,-5,.,.
Cc1oc(-c2ccccc2)nc1C(=O)NCCN1CCOCC1,.,.,.,-5,.,.
CC1CCC2=NN(C(=O)c3ccco3)C(O)(C(F)(F)F)C2C1 (stereo unspecified),-1%,-4%,-10%,-3,-3%,50µM*
CCCn1c(O)c(N=Nc2ccc3ccccc3n2)c2ccccc21,-17%,-5%,1%,-2,89µM*,68%
N#Cc1nc(/C=C/c2ccccc2)oc1N1CCN(c2ccccc2)CC1,.,.,.,-5,.,.
CCCOc1ccc(OC(=O)c2ccc(Br)o2)cc1,-12%,-5%,-16%,6,8%,-23%
Cc1ccc(C)c(C(C)NC(=O)CCNC(=O)C2CCCC2)c1 (stereo unspecified),.,.,.,0,.,.
O=C1/C(=C/C=C/c2ccco2)SC(=S)N1c1ccc(O)cc1,-16%,15%,?,1,10%,23%
COc1cc(-c2c(NC(=O)c3ccc(C)cc3)oc3ccccc3c2=O)cc(OC)c1OC,.,.,.,-2,.,.
COc1ccc(C(=O)c2nccc3cc(OC)c(OC)cc23)cc1OC,14µM*,12%,-5%,37,-2%,-4%
CC(C)CC(=NNC(=O)c1ccncc1)c1cc(Cl)ccc1O,28µM*,100µM*,-1%,-7,?,2%
C=CC(n1cncn1)C(O)(c1ccccc1)c1ccccc1 (stereo unspecified),-14%,-11%,-29%,-8,8%,-15%
COc1ccccc1C(=O)N/C(=C\c1cn(S(=O)(=O)N(C)C)c2ccccc12)C(=O)NCCO,.,.,.,4,.,.
O=C(Nc1nc2ccccc2s1)c1cccc(S(=O)(=O)N2CCc3ccccc32)c1,-19%,14%,-16%,-15,3%,-5%
Cc1ccc(NC(=O)C(C)OC(=O)/C=C/c2ccccc2)cc1S(=O)(=O)N1CCOCC1 (stereo unspecified),-25%,12%,-18%,1,1%,-6%
COC(=O)N1CCN(c2ccc(OC)cc2)CC1,-8%,-4%,13%,4,0%,13%
CCCCN1C(=O)/C(=C/C=C2\SCCN2C)SC1=S,-22%,21%,-5%,8,10%,-20%

# Screening data as filed in PubChem.
